{
  "source": "the supplement of paper PMC7669877",
  "note": "± gives the uncertainty stated by the source.",
  "data": [
    {"system": "Candidatus Liberibacter solanacearum in potato hairy roots", "assay": "relative CLso titer (% of untreated control); higher = less inhibition of bacterial titer", "conditions": "10 µM; 72 h", "description": "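Primary screen of ~220 Spectrum collection (MicroSource) compounds at 10 µM (0.1% DMSO) on Candidatus Liberibacter solanacearum-infected potato hairy roots in multi-well plates (Gamborg B-5 medium, vacuum infiltrated, 21 °C, dark, 72 h). CLso titer was measured by qPCR of 16S rDNA normalised to potato RPL2 (2^-ddCq), pairwise-standardised against untreated controls, averaged over two biological replicates and expressed as % of untreated.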", "units": {"relative CLso titer": "%"}, "values": [
      {"smiles": "COc1ccc(C(=O)c2ccccc2O)c(O)c1", "relative CLso titer": "86.9 ± 3.5"},
      {"smiles": "CCCC(C(=O)OCCN(CC)CC)(c1ccccc1)c1ccccc1", "relative CLso titer": "112 ± 16"},
      {"smiles": "COc1cc(NS(=O)(=O)c2ccc(N)cc2)ncn1", "relative CLso titer": "60.3 ± 11"},
      {"smiles": "NCCCC[C@H](N[C@@H](CCc1ccccc1)C(=O)O)C(=O)N1CCC[C@H]1C(=O)O", "relative CLso titer": "105 ± 33"},
      {"smiles": "CCCCNc1cc(C(=O)O)cc(S(N)(=O)=O)c1Oc1ccccc1", "relative CLso titer": "105 ± 14"},
      {"smiles": "COc1cc(CNC(=O)CCCC/C=C/C(C)C)ccc1O", "relative CLso titer": "130 ± 4.3"},
      {"smiles": "CC(NCCc1ccc(O)cc1)C(O)c1ccc(O)cc1", "note": "(centres undefined)", "relative CLso titer": "82.6 ± 20"},
      {"smiles": "Nc1cccc2c1CN(C1CCC(=O)NC1=O)C2=O", "note": "(centres undefined)", "relative CLso titer": "143 ± 43"},
      {"smiles": "CCOC(=O)[C@H](CCc1ccccc1)N[C@@H](C)C(=O)N1CCC[C@H]1C(=O)O", "relative CLso titer": "135 ± 34"},
      {"smiles": "C[C@]12CC[C@@H]3c4ccc(O)cc4CC[C@H]3[C@@H]1CC[C@@H]2O", "relative CLso titer": "126 ± 25"},
      {"smiles": "CN(C)CCOC(C)(c1ccccc1)c1ccccn1", "note": "(centres undefined)", "relative CLso titer": "109 ± 7.3"},
      {"smiles": "O=C(O)CN1C(=O)c2cccc3cccc(c23)C1=O", "relative CLso titer": "145 ± 46"},
      {"smiles": "C[C@]12CC[C@@H]3c4ccc(O)cc4CC[C@H]3[C@@H]1CC[C@@H]2OC(=O)CCC1CCCC1", "relative CLso titer": "150 ± 44"},
      {"smiles": "CCN(CC)CCOc1ccc(C(=C(Cl)c2ccccc2)c2ccccc2)cc1", "relative CLso titer": "42.7 ± 2.2"},
      {"smiles": "C[C@H]1O[C@@H](O[C@H]2[C@@H](O)C[C@H](O[C@H]3[C@@H](O)C[C@H](O[C@H]4CC[C@@]5(C)[C@H](CC[C@@H]6[C@@H]5CC[C@]5(C)[C@@H](C7=CC(=O)OC7)CC[C@]65O)C4)O[C@@H]3C)O[C@@H]2C)C[C@H](O)[C@@H]1O", "relative CLso titer": "231 ± 140"},
      {"smiles": "CC/C(=C(/CC)c1ccc(O)cc1)c1ccc(O)cc1", "relative CLso titer": "94.4 ± 41"},
      {"smiles": "Nc1ccc(C(=O)Oc2ccccc2)c(O)c1", "relative CLso titer": "102 ± 12"},
      {"smiles": "C[C@@H]1C[C@H]2[C@@H]3CCC4=CC(=O)C=C[C@]4(C)[C@@]3(F)[C@@H](O)C[C@]2(C)[C@@]1(O)C(=O)COP(=O)(O)O", "relative CLso titer": "137 ± 29"},
      {"smiles": "O=C(O)CN(CCN(CC(=O)O)CC(=O)O)CC(=O)O", "relative CLso titer": "228 ± 120"},
      {"smiles": "Cc1cn([C@H]2C[C@H](N=[N+]=[N-])[C@@H](CO)O2)c(=O)[nH]c1=O", "relative CLso titer": "52.6 ± 7.3"},
      {"smiles": "CCN1CCC[C@H]1CNC(=O)c1cc(S(N)(=O)=O)ccc1OC", "relative CLso titer": "118 ± 86"},
      {"smiles": "OC[C@@H](O)[C@@H](O)[C@H](O)[C@H](O)CO", "relative CLso titer": "70.5 ± 11"},
      {"smiles": "CN1CCN(C(c2ccccc2)c2ccccc2)CC1", "relative CLso titer": "105 ± 31"},
      {"smiles": "O=C(N[C@H](CO)[C@H](O)c1ccc([N+](=O)[O-])cc1)C(Cl)Cl", "relative CLso titer": "57.2 ± 12"},
      {"smiles": "COC(=O)Nc1nc2cc(C(=O)c3ccccc3)ccc2[nH]1", "relative CLso titer": "84 ± 10"},
      {"smiles": "CCC(=O)O[C@H]1[C@H](O[C@@H]2[C@@H](C)[C@H](O[C@H]3C[C@@](C)(OC)[C@@H](O)[C@H](C)O3)[C@@H](C)C(=O)O[C@H](CC)[C@@](C)(O)[C@H](O)[C@@H](C)C(=O)[C@H](C)C[C@@]2(C)O)O[C@H](C)C[C@@H]1N(C)C", "relative CLso titer": "108 ± 26"},
      {"smiles": "CC1=C(/C=C/C(C)=C/C=C/C(C)=C\\C(=O)O)C(C)(C)CCC1", "relative CLso titer": "80.8 ± 13"},
      {"smiles": "Nc1ccn([C@@H]2O[C@H](CO)[C@@H](O)[C@@H]2O)c(=O)n1", "relative CLso titer": "83.2 ± 46"},
      {"smiles": "CCN(CC)CCNC(=O)COc1ccc(OC)cc1", "relative CLso titer": "93.2 ± 2.3"},
      {"smiles": "NC12CC3CC(CC(C3)C1)C2", "relative CLso titer": "42.5 ± 3.2"},
      {"smiles": "COc1cccc2c1C(=O)c1c(O)c3c(c(O)c1C2=O)C[C@@](O)(C(C)=O)C[C@@H]3O[C@H]1C[C@H](N)[C@H](O)[C@H](C)O1", "relative CLso titer": "202 ± 6.5"},
      {"smiles": "CN(C)/N=N/c1[nH]cnc1C(N)=O", "relative CLso titer": "84.5 ± 19"},
      {"smiles": "CC1=C(C(=O)O)N2C(=O)[C@@H](NC(=O)[C@H](N)c3ccccc3)[C@H]2SC1", "relative CLso titer": "87.1 ± 16"},
      {"smiles": "Cc1cc(-c2ccccc2)nnc1NCCN1CCOCC1", "relative CLso titer": "86.8 ± 63"}
    ]}
  ]
}
